Values joined by “and” are separate entries in the source; they are usually repeats but may differ in a detail not shown here. Identical values can stand only once. Records with an inconclusive call do not appear. Entries that show only a call come without a potency. Some compounds were tested as several samples or in several runs, with calls that do not always agree. Active and inactive are the calls of the source. Unless noted, calls follow the shape of the dose curve; as a rule, active = well fitted curve in the direction sought with a large enough effect in the repeat runs; inconclusive = weak or mixed curves; inactive = no such curve, though single readings can be large; an effect the other way counts as inactive or inconclusive.
Tests used:
[1] = qHTS assay for small molecule agonists of the p53 signaling pathway (AID 651631; calls by dose curve; also: nearly all actives have a fitted effect of over 15% in size; also: potency is read from the fitted curve at half-maximal effect)
Method in brief: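 Beta-lactamase reporter activity under p53 response elements was quantified in HCT-116 cells by FRET fluorescence, following 16 h incubation with test compounds at 37 °C and 2 h substrate development at room temperature.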

[2] = qHTS assay for small molecules that induce genotoxicity in human embryonic kidney cells expressing luciferase-tagged ATAD5 (AID 651632); also: nearly all actives have a fitted effect of over 15% in size
Method in brief: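 A rise in luciferase signal from ATAD5-tagged HEK293T cells marks genetic stress. Cells were exposed to compounds for 16 hr at 37C, 5% CO2, then luciferase was quantified after a 30 min room-temperature incubation with Amplite.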

[3] = qHTS assay for small molecule agonists of the p53 signaling pathway - cell viability (AID 651633; calls by dose curve;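 also: p53RE-bla HCT reporter cells with a stable beta-lactamase p53 reporter; series mostly up to about 83 µM; nearly all actives have a fitted effect of over 30% in size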)
Method in brief: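 p53RE-bla cells, seeded at 4,000 per well and rested 5 h at 37 C/5% CO2, received compounds in DMSO for 16 h at 37 C. CellTiter-Glo was then added, and luminescence was read after 30 min at room temperature to gauge cytotoxicity.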

[4] = qHTS assay for small molecules that induce genotoxicity in human embryonic kidney cells expressing luciferase-tagged ATAD5 - cell viability (AID 651634; calls by dose curve; also: nearly all actives have a fitted effect of over 25% in size)
Method in brief: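 Cytotoxicity counter-readout: after 15.5 hr compound treatment at 37C, live-cell protease activity in ATAD5-luciferase HEK293T cells measured by CellTiter-Fluor fluorescence, 30 min development at 37C.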

[5] = qHTS assay for small molecule disruptors of the mitochondrial membrane potential - cell viability (AID 720634; calls by dose curve; also: nearly all actives have a fitted effect of over 20% in size; also: potency is read from the fitted curve at half-maximal effect)
Method in brief: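 Cytotoxicity was quantified from ATP content by CellTiter-Glo luminescence in the same wells as the MMP dye read-out. HepG2 (2,000 cells/well) were plated overnight and exposed to compounds for 1 hr at 37 C.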

[6] = qHTS assay to test for compound auto fluorescence at 590 nm (red) in HepG2 cells (AID 720674)
Method in brief: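 Compound auto-fluorescence is scored relative to Rose Bengal sodium, measured at 540/590 nm in live HepG2 cultures after 1 hr compound contact (37 C, 5% CO2).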

[7] = qHTS assay to test for compound auto fluorescence at 535 nm (green) in HepG2 cells (AID 720675)
[8] = qHTS assay to test for compound auto fluorescence at 590 nm (red) in HEK293 cells (AID 720679)
Method in brief: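 Each well held 2,000 HEK293 cells in medium containing 10% dialyzed FBS. Following 4-5 hr attachment at 37C, 23 nL test compound or DMSO was added; plates sat overnight, and red fluorescence (540/590nm) was recorded.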

[9] = qHTS assay to test for compound auto fluorescence at 535 nm (green) in HEK293 cells (AID 720680)
[10] = qHTS assay to test for compound auto fluorescence at 460 nm (blue) in HEK293 cell free culture (AID 720681)
Method in brief: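 Test compounds were pinned into cell-free culture medium (DMEM with 10% FBS) and fluorescence was read directly at Ex/Em 405/460 nm. Signals were expressed as fluorescence equivalents of triamterene, with DMSO vehicle as control.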

[11] = qHTS assay to test for compound auto fluorescence at 535 nm (green) in HEK293 cell free culture (AID 720682)
Method in brief: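 Each library compound, or DMSO control, is added by pintool to medium alone, comprising DMEM and 10% FBS. Emission at 535 nm following 485 nm excitation is quantified against fluorescein.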

[12] = qHTS assay to test for compound auto fluorescence at 590 nm (red) in HepG2 cell free culture (AID 720684)
Method in brief: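 Ex 540 / Em 590 nm read of compound in cell-free MEM (10% FBS). Rose Bengal sodium reference.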

[13] = qHTS assay to test for compound auto fluorescence at 535 nm (green) in HepG2 cell free culture (AID 720686)
[14] = qHTS assay to test for compound auto fluorescence at 460 nm (blue) in HepG2 cells (AID 720687)
Method in brief: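 Cells (2,000/well in MEM with 10% FBS) attached overnight at 37 C, then were exposed to compound or DMSO for 1 hr at 37 C, 5% CO2. Fluorescence read at Ex/Em 405/460 nm, expressed as triamterene-equivalent signal.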

[15] = target: Glucocorticoid receptor (Homo sapiens) (UniProt P04150); test: qHTS assay to identify small molecule agonists of the glucocorticoid receptor (GR) signaling pathway (AID 720691; active = well fitted activation curve with a large enough effect in the signal ratio in the repeat runs, not every such curve was filed as active; the % refers to the signal ratio)
Method in brief: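 Agonist-mode qHTS in HeLa cells stably expressing a glucocorticoid-response-element beta-lactamase reporter. Fluorescence intensity read with FRET substrate (2 h, room temperature) after 18 h compound treatment at 37 C.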

[16] = target: Glucocorticoid receptor (Homo sapiens) (UniProt P04150); test: qHTS assay to identify small molecule antagonists of the glucocorticoid receptor (GR) signaling pathway (AID 720692; active = well fitted inhibition curve with a large enough effect in the signal ratio in the repeat runs, not every such curve was filed as active; the % refers to the signal ratio)
Method in brief: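 Inhibition of dexamethasone-driven (5 nM final) beta-lactamase expression was measured in GRE-reporter HeLa cells over 18 h at 37C. Fluorescence was read after 2 h with the B/G FRET substrate at room temperature.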

[17] = qHTS assay to test for compound auto fluorescence at 460 nm (blue) in HEK293 cells (AID 720678)
Method in brief: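 Cells were seeded and left to adhere for 4-5 hr at 37C. Compounds were then pin-transferred. After an overnight incubation at 37C under 5% CO2, intrinsic fluorescence at 405/460 nm was measured and referenced to triamterene.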

[18] = qHTS assay to test for compound auto fluorescence at 590 nm (red) in HEK293 cell free culture (AID 720683)
Method in brief: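 Tox21 10K library compounds were pinned into cell-free DMEM with 10% FBS and fluorescence was read at excitation 540 nm. Activity is expressed as Rose Bengal sodium equivalency.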

[19] = qHTS assay to test for compound auto fluorescence at 460 nm (blue) in HepG2 cell free culture (AID 720685)
Method in brief: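 Cell-free plates of MEM plus 10% FBS received 23 nL compound or DMSO vehicle; blue-channel (405/460 nm) intensity scored against triamterene as reference fluorophore.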

[20] = qHTS assay for small molecule disruptors of the mitochondrial membrane potential (AID 720635); also: potency is read from the fitted curve at half-maximal effect
Method in brief: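 HepG2 cells (2,000/well) attached overnight at 37C, then took compound for 1 hr at 37C, 5% CO2. Mito-MPS dye was added for 30 min; fluorescence was read at 490/535 nm (monomers) and 540/590 nm (aggregates).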

Chain of Glucocorticoid receptor (Homo sapiens) (P04150 whole entry, looked up): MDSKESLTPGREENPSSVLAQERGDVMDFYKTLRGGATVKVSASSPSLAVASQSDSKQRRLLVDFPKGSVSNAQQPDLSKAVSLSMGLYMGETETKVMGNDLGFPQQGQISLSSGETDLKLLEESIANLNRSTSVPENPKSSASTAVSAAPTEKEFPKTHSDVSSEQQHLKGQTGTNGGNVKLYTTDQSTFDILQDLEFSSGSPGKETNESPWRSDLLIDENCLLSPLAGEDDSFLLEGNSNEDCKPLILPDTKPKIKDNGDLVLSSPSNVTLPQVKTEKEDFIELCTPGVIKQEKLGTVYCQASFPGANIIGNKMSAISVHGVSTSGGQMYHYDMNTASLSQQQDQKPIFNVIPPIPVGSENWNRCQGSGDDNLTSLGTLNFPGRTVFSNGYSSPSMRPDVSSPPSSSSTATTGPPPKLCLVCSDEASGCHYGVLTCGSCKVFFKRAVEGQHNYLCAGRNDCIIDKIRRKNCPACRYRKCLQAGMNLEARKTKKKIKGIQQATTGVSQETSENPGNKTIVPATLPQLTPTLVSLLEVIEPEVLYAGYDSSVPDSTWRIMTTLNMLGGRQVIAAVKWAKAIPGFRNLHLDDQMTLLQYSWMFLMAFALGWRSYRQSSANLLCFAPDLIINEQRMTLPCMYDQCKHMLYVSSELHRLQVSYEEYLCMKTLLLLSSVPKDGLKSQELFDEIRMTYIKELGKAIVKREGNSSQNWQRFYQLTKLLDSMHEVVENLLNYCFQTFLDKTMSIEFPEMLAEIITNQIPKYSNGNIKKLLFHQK

Row | Compound | Potency [1] | outcome [2] | Potency [3] | Potency [4] | Potency [5] | outcome [6] | outcome [7] | outcome [8] | outcome [9] | outcome [10] | outcome [11] | outcome [12] | outcome [13] | outcome [14] | Potency [15] | Potency [16] | outcome [17] | outcome [18] | outcome [19] | Potency [20]
1 | O=CCCl | inactive | inactive | inactive | inactive | inactive | inactive | inactive | inactive | inactive | inactive | inactive | inactive | inactive | inactive | inactive | inactive |  |  |  | 
2 | Oc1ccc2c3c1O[C@H]1[C@@H](O)C=C[C@H]4[C@@H](C2)NCC[C@@]341 | inactive | inactive | inactive | inactive |  | inactive | inactive | inactive | inactive | inactive | inactive | inactive | inactive | inactive |  |  | inactive | inactive | inactive | 
3 | C=CC(=O)OCCN(C)C | inactive | inactive | inactive |  | inactive |  | inactive | inactive | inactive | inactive | inactive |  | inactive | inactive | inactive | inactive |  | inactive | inactive | inactive
4 | CCOC(=O)Nc1cccc(OC(=O)Nc2ccccc2)c1 | inactive | inactive | inactive | inactive |  | inactive | inactive | inactive | inactive | inactive |  |  | inactive | inactive | inactive | inactive | inactive | inactive | inactive | 9.69 µM (active)
5 | COP(=O)(OC)O/C(C)=C/C(=O)N(C)C | inactive | inactive | inactive |  |  | inactive | inactive | inactive | inactive | inactive | inactive | inactive | inactive | inactive |  |  | inactive | inactive | inactive | 
6 | ClCCCCl | inactive | inactive | inactive | inactive | inactive |  | inactive | inactive | inactive |  | inactive | inactive | inactive | inactive | inactive |  |  | inactive | inactive | 
7 | COC1=CC(=O)O[C@@H](/C=C/c2ccccc2)C1 | inactive | inactive | inactive |  | inactive | inactive | inactive | inactive |  | inactive | inactive | inactive | inactive | inactive | inactive | inactive | inactive |  | inactive | inactive
8 | NC(=O)OCCCc1ccccc1 | inactive |  | inactive | inactive | inactive | inactive | inactive | inactive | inactive | inactive | inactive | inactive | inactive | inactive | inactive | inactive | inactive | inactive | inactive | inactive
9 | CCOC(=O)C(SP(=S)(OC)OC)c1ccccc1 (stereo not drawn) | inactive | inactive | inactive |  | inactive | inactive | inactive | inactive |  | inactive | inactive | inactive | inactive | inactive | inactive |  | inactive | inactive |  | 
10 | CCCCCCCCBr | inactive | inactive | inactive | inactive |  | inactive | inactive | inactive |  | inactive |  | inactive | inactive | inactive | inactive | inactive |  |  | inactive | 
11 | C[C@H](CN1CCOCC1)C(C(=O)N1CCCC1)(c1ccccc1)c1ccccc1 | inactive | inactive | inactive | inactive | inactive | inactive | inactive | inactive | inactive | inactive |  | inactive | inactive | inactive | inactive | inactive | inactive | inactive | inactive | 
12 | O=C1C2CC=CCC2C(=O)N1SC(Cl)(Cl)Cl (stereo not drawn) | 5.96 µM (active) | inactive | inactive |  | 29.8 µM (active) and inactive and 60.1 µM (active) | inactive | inactive | inactive | inactive | inactive | inactive |  | inactive | inactive |  |  | inactive | inactive | inactive | 8.41 µM (active) and 43.1 µM (active) and 8.49 µM (active)
13 | CCCCS(=O)(=O)Cl | inactive |  | inactive | inactive | inactive | inactive | inactive | inactive | inactive | inactive | inactive | inactive | inactive | inactive | inactive |  | inactive | inactive | inactive | inactive
14 | O=C(Cl)c1ccccc1 | inactive | inactive | inactive | inactive | inactive | inactive | inactive | inactive | inactive |  | inactive | inactive | inactive | inactive |  |  | inactive | inactive | inactive | 

From PubChem BioAssay (Tox21)
